Our source for the fold change values is PubChem BioAssay AID1239 (SRMLSC, 2008).

Out of some 190,000 compounds screened, about 3,100 (1.6%) were called active. Cut-off read from the data, not from the text of the source: active = fold change above about 3.3; inconclusive = no clear call, values can overlap the other calls; inactive = below that. The entries come from a sample that favours actives as a whole.

This test in a line: NF-kB upregulation, human neuronal cells – cell-based, HTS, primary screen (AID 1239). The conditions noted are these: NF-kB reporter expression, at 12.5 µM, hits give high values.
Turning to `COC(=O)C(C)NC(=O)COc1ccc2ccccc2c1` (configuration not stated), the fold change is 1.1 (inactive).

Consider `O=C(O)c1ccc(NC(=O)c2cn(-c3ccccc3)nc2-c2ccc(Cl)cc2)cc1`, for which the fold change was 1.11 (inactive).

For `CCOc1cccc(/C=C/c2ccc3ccccc3n2)c1OC(C)=O`, the fold change is 4.82 (active).

Take `COc1ccccc1N1CC(O)=C(c2nc3ccccc3s2)C1=N`: the fold change is 0.59 (inactive).

As for `Cc1ccc(S(=O)(=O)/N=C(\N)c2ccc(F)cc2)cc1`, the fold change was 1.11 (inactive).

With `O=C(Nc1ccc(Br)c2cccnc12)c1ccc(Cn2cc([N+](=O)[O-])cn2)o1`, the fold change was 1.07 (inactive).

Consider `O=C(Nc1nc(-c2ccncc2)cs1)C1COc2ccccc2O1` (configuration not stated), for which the fold change was 1.25 (inactive).

Turning to `COc1ccc(/C=N/NC(=O)Nc2ccc3nsnc3c2)c(OC)c1`, the fold change was 1.11 (inactive).

Turning to `Cc1ccc(S(=O)(=O)N(CC(=O)NN=C2CCN(C)CC2)c2ccc(F)cc2)cc1`, the fold change is 0.83 (inactive).

Regarding `OCC(O)CN(c1ccccc1)c1ccccc1` (configuration not stated), the fold change is 1.39 (inactive).

Turning to `COc1cc(SC)ccc1C(=O)Nc1cc(C)ccn1`, the fold change was 1.01 (inactive).

As for `NC(=O)c1ccc(N2CCOCC2)nc1`, the fold change was 0.96 (inactive).

On to `CCCN(CCC)c1ccc(C(O)c2nnc(-c3ccccc3)o2)cc1` (configuration not stated), for which the fold change is 1.05 (inactive).

`C/C(=N/OC(=O)c1cccc(C(F)(F)F)c1)c1cnccn1`: the fold change was 1.18 (inactive).

With `COC(=O)C1=CN(Cc2ccc(OC)c(OC)c2)C=C(C(=O)OC)C1c1cccs1`, the fold change is 0.73 (inactive).

Consider `COc1cc(CN2CCNC(=O)C2CC(=O)NCCc2ncccc2C)cc(OC)c1` (configuration not stated), for which the fold change was 1.05 (inactive).

As to `O=C(O)c1ccc(N=NN2CCOCC2)cc1`, the fold change was 1.3 (inactive).

Turning to `Cc1ccccc1C(=O)Nc1ccc(N2CCCCCC2)cc1`, the fold change is 3.92 (active).

For `COc1ccc(-c2nc3cc([N+](=O)[O-])ccc3o2)cc1OC`, the fold change was 1.48 (inactive).

As for `O=C(COC(=O)C1CCCCC1)Nc1ccc([N+](=O)[O-])cc1`, the fold change was 6.28 (active).

As for `Cc1cc(C)nc(N/N=C/c2c(C)oc3ccccc23)n1`, the fold change was 1.11 (inactive).

Turning to `CCn1c(/C=C/c2ccc([N+](=O)[O-])o2)nc2ccccc2c1=O`, the fold change is 4.02 (active).

On to `NC(=O)Cn1nc([N+](=O)[O-])nc1Oc1ccc(Br)cc1`, for which the fold change was 0.99 (inactive).

Turning to `COn1c(-c2ccc(Cl)cc2Cl)nc2ncccc21`, the fold change is 1.29 (inactive).

For the compound `O=C1c2ccccc2C(=O)N1CCC(O)C[N+](=O)[O-]` (configuration not stated), the fold change is 0.98 (inactive).

Take `O=C(Nc1ccc(Br)cn1)c1ccc([N+](=O)[O-])cc1Cl`: the fold change is 3.54 (active).

Turning to `CN1CCN(NC(=O)c2ccc(S(=O)(=O)N3CCCCCC3)cc2)CC1`, the fold change is 0.97 (inactive).

Consider `O=C(O)/C=C/c1cn(-c2ccccc2)nc1-c1cccs1`, for which the fold change is 1.14 (inactive).

On to `CCOc1ncccc1C(=O)OCC(=O)NC1CC1`, for which the fold change is 1.17 (inactive).

Turning to `O=C(Nc1ccc(Cl)cn1)c1ccc2c(c1)OCCO2`, the fold change was 5.18 (active).

Regarding `c1ccc2sc(NN=C3CCCC3)nc2c1`, the fold change was 8.8 (active).

Take `COc1ccccc1-c1cc(C(=O)NCCCn2ccnc2)no1`: the fold change was 1.28 (inactive).

Consider `COc1ccc(CN2CN(C3CCCC3)CSC2=S)cc1`, for which the fold change is 1.11 (inactive).

As to `CCCCSc1nc2ccccc2[nH]1`, the fold change was 2.06 (inactive).

As for `O=C(/C=C/c1ccc(Cl)cc1)Nc1ccc(S(=O)(=O)Nc2ncccn2)cc1`, the fold change was 0.93 (inactive).

As to `CC(=O)c1ccccc1NC(=O)CC1(CC(=O)O)CCCCC1`, the fold change was 1.2 (inactive).

On to `S=c1[nH]ccn1-c1ccc(Cl)cc1`, for which the fold change was 1.14 (inactive).

Consider `O=c1[nH]c2cccnc2n(CCNc2ncc(C(F)(F)F)cc2Cl)c1=O`, for which the fold change is 1.12 (inactive).

For the compound `COc1ccc2nc(SCc3ccccc3)nc(C)c2c1`, the fold change was 9.79 (active).

In the case of `C=CCSc1nc2ccccc2[nH]1`, the fold change was 1.17 (inactive).

Regarding `Cc1csc(NC(=O)Nc2ccccc2[N+](=O)[O-])n1`, the fold change was 3.38 (active).

As for `Cc1ccc(C(=O)N/C(=C\c2cccs2)C(=O)NCCc2ccccn2)cc1C`, the fold change is 1.8 (inactive).

Regarding `CN1CCN(/N=C/c2ccc(-c3ccc([N+](=O)[O-])cc3)o2)CC1`, the fold change was 1.75 (inactive).

Regarding `O=C(/C=C\c1cn(-c2ccccc2)nc1-c1cccs1)N1CCOCC1`, the fold change is 0.42 (inactive).

For the compound `COc1ccc(CNC(=O)COC(=O)/C=C/c2ccc(S(=O)(=O)N3CCOCC3)cc2)cc1`, the fold change was 1 (inactive).

Regarding `CN(C)CCOCCOc1ccc(Cl)c2ccccc12`, the fold change is 0.97 (inactive).

With `CCOc1cc(C(=O)N2CCc3cc(OC)c(OC)cc3C2)ccc1OC(F)F`, the fold change was 4.22 (active).

As for `COc1c(Cl)cc(C(=O)Nc2ccc(Cl)cn2)cc1Cl`, the fold change was 1.49 (inactive).

`COc1cc(SC)ccc1C(=O)NCCOc1ccccc1Cl`: the fold change is 5.99 (active).

`O=C(Nc1cccc([N+](=O)[O-])c1)c1ccc2c(c1)OCO2`: the fold change was 1.37 (inactive).

Turning to `O=C(c1ccc2ccccc2n1)N1CCN(c2ccccc2Cl)CC1`, the fold change was 2.01 (inactive).

`CN(c1ccc(C(=O)NCc2ccccn2)cc1)S(C)(=O)=O`: the fold change is 1.11 (inactive).

As for `COc1ccc(-c2noc(-c3cccc(OC)c3OC)n2)cc1OC`, the fold change is 3.86 (active).

For the compound `COc1cccc(OC)c1C(=O)Nc1ccc(N2CCCCC2)cc1`, the fold change was 0.92 (inactive).

Regarding `Cc1csc(=Nc2ccccc2)n1CCO`, the fold change was 1.05 (inactive).

As for `Cc1ccn(-c2cccc(-n3ccc(C)n3)n2)n1`, the fold change was 3.56 (active).

`Cc1noc(C)c1/C=N/Nc1ccc2ccccc2n1`: the fold change was 4.12 (active).

As to `COc1cccc(-c2nc3cc(C)ccc3o2)c1`, the fold change was 6.47 (active).

Consider `c1ccc(Nc2nc(-c3ccncc3)cs2)nc1`, for which the fold change was 7.4 (active).

Turning to `COc1ccc(NC(=O)CSc2nc(C)cs2)cc1`, the fold change was 1.38 (inactive).

Regarding `CN1CCN(CC(=O)Nc2cccc([N+](=O)[O-])c2)CC1`, the fold change is 1.37 (inactive).

Turning to `COCC1CCCN(Cc2nc(-c3ccc4c(c3)OCO4)no2)C1` (configuration not stated), the fold change is 1.62 (inactive).

With `O=C(O)CCCCc1nc2ccccc2s1`, the fold change was 1.24 (inactive).

As to `CC(C)Cc1cc(C(=O)Nc2cc(Br)ccc2O)no1`, the fold change is 6.03 (active).

With `CN(C)c1ccnc(Nc2ccc(F)cc2)c1C#N`, the fold change is 1.02 (inactive).

Turning to `CC(=O)Nc1cccc(C(=O)Nc2nc(C)cs2)c1`, the fold change is 1.22 (inactive).

For the compound `CCN(CC)P(=O)(Nc1ccc(SC(F)F)cc1)c1ccc(N(C)C)cc1NC(=O)c1ccco1` (configuration not stated), the fold change was 0.57 (inactive).

In the case of `O=c1nc(N/N=C/c2ccco2)cn[nH]1`, the fold change was 1.22 (inactive).

Take `Cc1ccccc1NC(=O)Cn1c(=O)n(CC2CCCO2)c(=O)c2ccccc21` (configuration not stated): the fold change is 0.98 (inactive).

`S=C(Nc1cccc(Cl)c1)Nc1ccc2cn[nH]c2c1`: the fold change is 1.36 (inactive).

For the compound `CCOC(=O)N1CCN(C(=O)CSc2nc(C)nc3c2c(=O)n(C)c(=O)n3C)CC1`, the fold change was 0.96 (inactive).

With `CC(C(=O)NCC1CCCCC1)N(C)Cc1cccc(Cl)c1` (configuration not stated), the fold change was 1.18 (inactive).

`COc1ccccc1NC(=S)N1CCC(NC(=O)C23CC4CC(CC(C4)C2)C3)CC1`: the fold change is 0.97 (inactive).

Turning to `COc1ccc(Cl)cc1C(=O)NCC#N`, the fold change was 0.94 (inactive).

With `Cc1ccc(Nc2nc(-c3ccc(O)cc3O)cs2)nc1`, the fold change was 5.35 (active).

For the compound `CCN(CC)CCNS(=O)(=O)c1ccc(/C=C/C(=O)O)cc1`, the fold change was 1.3 (inactive).

For the compound `Cc1cccc(-n2c(C)cc(/C=N\NC(=O)c3cccs3)c2C)c1`, the fold change was 0.9 (inactive).

Take `Cc1ccnc(NC(=O)CCC(=O)N(CC(=O)NCc2ccccc2)Cc2ccco2)c1`: the fold change is 0.85 (inactive).

For `CCCC(=O)Nc1ccc(C(=O)NCCCn2ccnc2)cc1`, the fold change was 1.01 (inactive).

In the case of `COc1ccccc1CC(=O)Nc1ccc(F)cc1F`, the fold change was 1.07 (inactive).

Turning to `O=C(NNc1ncnc2c1cnn2-c1ccccc1)c1ccco1`, the fold change is 1.27 (inactive).

Consider `COCCN(C(=O)CCC(=O)Nc1nccs1)C(C(=O)NC(C)(C)C)c1ccc(Cl)cc1` (configuration not stated), for which the fold change was 1.27 (inactive).

Turning to `CC(=O)Nc1cccc(-c2csc(Nc3cccc(C)n3)n2)c1`, the fold change was 8.2 (active).

For `COc1cccc(-c2nc(S(=O)(=O)c3ccccc3)c(N3CCOCC3)o2)c1`, the fold change was 1.11 (inactive).

Turning to `COC(=O)c1ccc(CN2CCC(CO)(Cc3ccc(OC)cc3)CC2)cc1`, the fold change was 1.33 (inactive).

Turning to `CCCC(O)(CCC)C(=O)NN(C(=O)CCl)c1cccc(C)c1`, the fold change is 0.5 (inactive).

Regarding `COc1ccc(C2=NN(c3nc4ccccc4s3)C(=O)C2)cc1`, the fold change is 1.02 (inactive).

As to `CN1c2ccccc2-c2nc3ccccc3n2C1c1ccco1` (configuration not stated), the fold change is 1.03 (inactive).

Take `COc1ccc(C(=S)Nc2ccccc2)cc1`: the fold change was 1.98 (inactive).

Consider `CN(CCN1CCOCC1)Cc1nc(-c2ccc3c(c2)OCO3)no1`, for which the fold change is 1.23 (inactive).

Turning to `O=C(/C=C/c1ccccc1)c1ccoc1`, the fold change was 0.94 (inactive).

Consider `O=C(Cc1nn[nH]n1)NCCC1=CCCCC1`, for which the fold change is 1.18 (inactive).

Turning to `NC(=O)COC(=O)/C=C/c1ccc2ccccc2n1`, the fold change is 0.97 (inactive).

Take `CC(C)(C)NS(=O)(=O)c1ccc(NC(=O)NC2CCCCC2)cc1`: the fold change was 0.89 (inactive).

As to `O=C(N/N=C/c1ccc(OCC2COCCO2)cc1)c1ccc(Br)cc1` (configuration not stated), the fold change was 0.81 (inactive).

For `Brc1ccc(-c2nnc(-c3ccccc3)o2)o1`, the fold change was 3.89 (active).

As to `O=C(Nc1cccc(Cl)c1N1CCOCC1)c1ccc2c(c1)OCCO2`, the fold change is 0.72 (inactive).

Take `CN(C)c1nccc(NCc2ccccc2)c1C#N`: the fold change was 1.55 (inactive).

With `O=C(Nc1ccc(NC(=O)c2cccs2)cn1)c1ccco1`, the fold change is 4.48 (active).

Take `C=C(C)CNC(=S)N/N=C/c1ccccc1OCC(=O)O`: the fold change is 1.35 (inactive).

Turning to `O=c1oc(/C=C/c2ccccc2)nc2ccccc12`, the fold change is 4.63 (active).

For the compound `COC(=O)c1ccc(COC(=O)c2cnccn2)cc1`, the fold change was 1.22 (inactive).
